Measured values reported in PubChem BioAssay.
Results filed as inconclusive are left out. Activity calls are given as the source filed them.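 How the source made its calls, unless noted: active means response below a set limit, under 55% cells CD8-positive and vesicle-bound, and CD8 cells' 90th-percentile brightness under 279; inactive means the rest.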

Tests used:
[1] = rapamycin-like changes in RPL19A-GFP expression – cell-based, S. cerevisiae, multiplex flow cytometry, primary screen (AID 1862; in the data active means percent of DMSO control GFP below about 86%;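 further: lower values mimic rapamycin by blocking the RPL19A rise seen in DMSO cells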); settings: S. cerevisiae RPL19A-GFP strain, flow cytometry fluorescence, 3 h; at 10 µM; stronger effect = lower value
[2] = TOR pathway GLN3 branch reporter MEP2-GFP changes – S. cerevisiae, multiplex flow cytometry, primary screen (AID 1867;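 active means GFP response, as percent of the DMSO control, above the screen-wide mean plus 3 SD, about 139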;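 further: median GFP channel fluorescence of barcode-gated MEP2-GFP cells measured by flow cytometry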); settings: S. cerevisiae MEP2-GFP strain, 3 h, at 10 µM, stronger effect = higher value, 100% means same as DMSO wells
[3] = TOR pathway RTG branch CIT2 reporter changes – S. cerevisiae, GFP fusion, multiplex flow cytometry, primary screen (AID 1870;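 active means percent response above a set limit, the screen-wide mean plus 3 SD, cut at about 130% in these data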;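 further: barcoded CIT2-GFP strain pooled with four other GFP strains with rapamycin as positive control; median GFP fluorescence per well over plate mean of DMSO wells so 100% = DMSO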); settings: S. cerevisiae CIT2-GFP expression, 3 h, at 10 µM, stronger effect = higher value
[4] = TOR pathway LAP4-GFP level changes – S. cerevisiae, multiplex flow cytometry, primary screen (AID 1873;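 active means GFP signal, as percent of the solvent control, above the screen mean plus 3 SD, about 149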); settings: S. cerevisiae LAP4-GFP expression, 3 h, at 10 µM, stronger effect = higher value
[5] = yeast AGP1-GFP level changes, GLN3 branch – cell-based, multiplex flow cytometry, S. cerevisiae, primary screen (AID 1887;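 active means GFP signal above the screen-wide mean plus 3 SD, that is over about 124.5% of the solvent control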;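 further: AGP1-GFP fusion strain of S. cerevisiae within a five-strain barcoded multiplex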); settings: 3 h, at 10 µM, stronger effect = higher value
[6] = reduced mouse 2C T cell binding to pMHC/ICAM-1 vesicles – MLPCN validation set, flow cytometry, LFA-1/ICAM-1 modulator project, pilot screen (AID 2523); settings: 2C mouse CD8+ T cells, at 7 µM, stronger effect = lower value; double positive events: measured here: CD8+/vesicle+ event percentage;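 on vesicle binding response: mean PE anti-B7-1 fluorescence of CD8+ cells relative to row control; 100% = QL9-loaded vesicles with DMSO vehicle in the same plate row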
[7] = target: Integrin beta-1 (Homo sapiens) + Integrin alpha-4 (Homo sapiens) (UniProt P13612+P05556); test: alpha4beta1 integrin LIBS antibody binding reduction – U937 cells, HUTS-21 mAb, flow cytometry, validation set, VLA-4 allosteric modulator project, pilot screen (AID 2674;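 active means inhibition above 50%, about 3 SD of the validation set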;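 further: antibody binding induced by the VLA-4 ligand LDV present at three times its Kd; 0% = LDV ligand with antibody and no compound and 100% = antibody without LDV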); settings: HUTS-21 LIBS mAb binding, at 6.7 µM, stronger effect = higher value, binding induced by LDV ligand
Chain of Integrin beta-1 (Homo sapiens) + Integrin alpha-4 (Homo sapiens) (P05556 whole entry, looked up): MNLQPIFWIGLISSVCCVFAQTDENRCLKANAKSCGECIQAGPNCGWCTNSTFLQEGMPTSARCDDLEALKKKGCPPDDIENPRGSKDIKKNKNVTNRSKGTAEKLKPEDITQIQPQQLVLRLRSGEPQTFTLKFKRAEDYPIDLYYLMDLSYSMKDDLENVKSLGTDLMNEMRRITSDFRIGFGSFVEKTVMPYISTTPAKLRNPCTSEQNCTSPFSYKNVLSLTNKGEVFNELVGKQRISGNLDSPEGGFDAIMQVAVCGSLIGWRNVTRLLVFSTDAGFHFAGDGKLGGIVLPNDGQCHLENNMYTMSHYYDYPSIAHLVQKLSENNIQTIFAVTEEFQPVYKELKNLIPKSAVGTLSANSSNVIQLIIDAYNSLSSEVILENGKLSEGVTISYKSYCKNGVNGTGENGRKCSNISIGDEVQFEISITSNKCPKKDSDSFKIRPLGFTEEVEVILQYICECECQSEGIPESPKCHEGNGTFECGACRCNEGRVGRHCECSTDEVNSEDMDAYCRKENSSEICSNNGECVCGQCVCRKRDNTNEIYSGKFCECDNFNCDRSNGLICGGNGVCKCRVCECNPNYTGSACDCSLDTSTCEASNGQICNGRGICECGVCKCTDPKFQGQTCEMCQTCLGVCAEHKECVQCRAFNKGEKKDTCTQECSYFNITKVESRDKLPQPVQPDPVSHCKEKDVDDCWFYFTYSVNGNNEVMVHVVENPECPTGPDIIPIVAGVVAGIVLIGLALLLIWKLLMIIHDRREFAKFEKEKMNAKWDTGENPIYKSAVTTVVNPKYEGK
Chain of Integrin beta-1 (Homo sapiens) + Integrin alpha-4 (Homo sapiens) (P13612 whole entry, looked up): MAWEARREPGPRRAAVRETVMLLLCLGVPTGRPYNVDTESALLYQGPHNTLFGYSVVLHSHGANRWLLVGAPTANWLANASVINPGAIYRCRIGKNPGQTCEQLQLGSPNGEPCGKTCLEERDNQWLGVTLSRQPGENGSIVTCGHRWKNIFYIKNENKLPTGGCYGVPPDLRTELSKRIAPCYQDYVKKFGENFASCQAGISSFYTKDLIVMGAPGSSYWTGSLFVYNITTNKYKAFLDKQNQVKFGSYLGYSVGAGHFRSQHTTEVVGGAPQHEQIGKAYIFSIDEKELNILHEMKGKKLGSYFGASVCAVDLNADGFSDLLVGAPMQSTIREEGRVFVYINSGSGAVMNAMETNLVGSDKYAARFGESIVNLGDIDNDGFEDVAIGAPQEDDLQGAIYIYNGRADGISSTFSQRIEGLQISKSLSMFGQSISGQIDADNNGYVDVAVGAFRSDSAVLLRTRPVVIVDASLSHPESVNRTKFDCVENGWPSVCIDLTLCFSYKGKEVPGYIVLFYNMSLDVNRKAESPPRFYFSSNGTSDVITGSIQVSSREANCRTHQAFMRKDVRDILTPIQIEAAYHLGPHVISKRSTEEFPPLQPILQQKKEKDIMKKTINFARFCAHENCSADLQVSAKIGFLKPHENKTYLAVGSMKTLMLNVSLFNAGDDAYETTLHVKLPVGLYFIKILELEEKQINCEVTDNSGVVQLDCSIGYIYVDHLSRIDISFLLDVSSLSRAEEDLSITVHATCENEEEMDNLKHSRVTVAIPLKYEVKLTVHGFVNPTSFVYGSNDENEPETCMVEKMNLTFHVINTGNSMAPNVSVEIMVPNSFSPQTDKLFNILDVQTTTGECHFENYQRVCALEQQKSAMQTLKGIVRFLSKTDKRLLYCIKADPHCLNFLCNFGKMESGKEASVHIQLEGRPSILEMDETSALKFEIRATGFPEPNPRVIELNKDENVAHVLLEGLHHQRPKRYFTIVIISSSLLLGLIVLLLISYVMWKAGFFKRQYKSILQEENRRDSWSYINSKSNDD

[8] = calorie-restriction mimetic ROS inhibitors, yeast – validation compound set, pilot screen (AID 2706;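 active means superoxide response below 65% of plate, a cut near 3 SD across the whole screen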;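 further: yeast exposed to compound for one week at 30 degrees C before staining; 100% = mean of all compound wells on the same plate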); settings: S. cerevisiae aging, superoxide DHE fluorescence; at 10 µM; stronger effect = lower value
[9] = target: Beta-adrenergic receptor kinase 1 (Homo sapiens) (UniProt P25098); test: GRK2 binders displacing RNA aptamer, biochemical, validation, human GRK2, bead flow cytometry (AID 488806;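 active means aptamer binding inhibition above 30%, about 3 SD of noise from non-fluorescent compounds; inactive means inhibition at or below 30%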); settings: bead-bound GRK2, FAM-aptamer displacement, at 10 µM, stronger effect = higher value
Chain of Beta-adrenergic receptor kinase 1 (Homo sapiens) (P25098 whole entry, looked up): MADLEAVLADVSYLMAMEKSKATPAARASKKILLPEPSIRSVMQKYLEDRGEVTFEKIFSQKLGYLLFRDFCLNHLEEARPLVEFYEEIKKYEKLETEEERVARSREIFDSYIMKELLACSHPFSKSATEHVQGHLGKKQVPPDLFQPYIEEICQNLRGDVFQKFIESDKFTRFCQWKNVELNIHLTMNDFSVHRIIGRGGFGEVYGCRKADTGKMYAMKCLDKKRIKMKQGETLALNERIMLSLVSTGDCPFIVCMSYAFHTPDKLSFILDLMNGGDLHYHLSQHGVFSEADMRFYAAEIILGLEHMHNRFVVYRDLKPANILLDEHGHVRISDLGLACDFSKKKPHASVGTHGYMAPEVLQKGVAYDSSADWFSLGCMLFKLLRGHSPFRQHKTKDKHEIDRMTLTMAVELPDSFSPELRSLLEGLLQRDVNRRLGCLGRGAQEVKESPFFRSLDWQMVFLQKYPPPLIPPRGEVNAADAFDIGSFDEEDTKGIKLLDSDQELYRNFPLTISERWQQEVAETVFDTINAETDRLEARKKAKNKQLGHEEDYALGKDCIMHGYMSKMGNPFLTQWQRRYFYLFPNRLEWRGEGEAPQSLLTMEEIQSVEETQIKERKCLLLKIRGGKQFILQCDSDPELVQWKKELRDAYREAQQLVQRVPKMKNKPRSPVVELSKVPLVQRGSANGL

[10] = target: Beta-2 adrenergic receptor (Homo sapiens) (UniProt P07550); test: agonist-induced loss of surface beta2AR – cell-based, FAP fluorogen, flow cytometry, validation set, pilot screen (AID 504459;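 active means percent response above 42, roughly 3 SD of non-fluorescent test compounds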;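 further: agonist-driven loss of surface beta2AR via internalization measured by FAP dye flow cytometry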); settings: Am2.2-beta2AR cells, at 10 µM, stronger effect = higher value
Chain of Beta-2 adrenergic receptor (Homo sapiens) (P07550 whole entry, looked up): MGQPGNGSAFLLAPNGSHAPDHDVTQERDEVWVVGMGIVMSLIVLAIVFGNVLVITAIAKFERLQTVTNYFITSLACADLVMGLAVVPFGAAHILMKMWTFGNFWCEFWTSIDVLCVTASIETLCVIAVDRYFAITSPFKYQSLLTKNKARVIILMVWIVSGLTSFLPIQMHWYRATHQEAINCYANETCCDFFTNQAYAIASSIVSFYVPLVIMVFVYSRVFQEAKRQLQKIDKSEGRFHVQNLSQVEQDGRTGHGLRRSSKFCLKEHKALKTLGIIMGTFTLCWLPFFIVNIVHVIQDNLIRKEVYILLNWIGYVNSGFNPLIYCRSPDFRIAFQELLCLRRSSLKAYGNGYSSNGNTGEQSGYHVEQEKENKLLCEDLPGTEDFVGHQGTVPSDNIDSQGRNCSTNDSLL

[11] = target: AP-2 complex subunit beta (Homo sapiens) (UniProt P63010); test: beta-arrestin/AP2 interaction blockers – biochemical, validation set, GST-AP2 beads, flow cytometry, pilot screen (AID 504541;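 active means inhibition above 54%, about 3 SD of non-fluorescent compounds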;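 further: AP2 carries R879A mutation and is captured from E. coli lysate; bead-bound FITC arrestin peptide fluorescence measuring arrestin peptide binding to AP2; 0% = DMSO wells and 100% = excess unlabeled arrestin peptide control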); settings: FITC arrestin peptide, at 10 µM, stronger effect = higher value, AP2 beta2 appendage fragment, R879A mutant
Chain of AP-2 complex subunit beta (Homo sapiens) (P63010 whole entry, looked up, the tested form may be a part, one chain of several): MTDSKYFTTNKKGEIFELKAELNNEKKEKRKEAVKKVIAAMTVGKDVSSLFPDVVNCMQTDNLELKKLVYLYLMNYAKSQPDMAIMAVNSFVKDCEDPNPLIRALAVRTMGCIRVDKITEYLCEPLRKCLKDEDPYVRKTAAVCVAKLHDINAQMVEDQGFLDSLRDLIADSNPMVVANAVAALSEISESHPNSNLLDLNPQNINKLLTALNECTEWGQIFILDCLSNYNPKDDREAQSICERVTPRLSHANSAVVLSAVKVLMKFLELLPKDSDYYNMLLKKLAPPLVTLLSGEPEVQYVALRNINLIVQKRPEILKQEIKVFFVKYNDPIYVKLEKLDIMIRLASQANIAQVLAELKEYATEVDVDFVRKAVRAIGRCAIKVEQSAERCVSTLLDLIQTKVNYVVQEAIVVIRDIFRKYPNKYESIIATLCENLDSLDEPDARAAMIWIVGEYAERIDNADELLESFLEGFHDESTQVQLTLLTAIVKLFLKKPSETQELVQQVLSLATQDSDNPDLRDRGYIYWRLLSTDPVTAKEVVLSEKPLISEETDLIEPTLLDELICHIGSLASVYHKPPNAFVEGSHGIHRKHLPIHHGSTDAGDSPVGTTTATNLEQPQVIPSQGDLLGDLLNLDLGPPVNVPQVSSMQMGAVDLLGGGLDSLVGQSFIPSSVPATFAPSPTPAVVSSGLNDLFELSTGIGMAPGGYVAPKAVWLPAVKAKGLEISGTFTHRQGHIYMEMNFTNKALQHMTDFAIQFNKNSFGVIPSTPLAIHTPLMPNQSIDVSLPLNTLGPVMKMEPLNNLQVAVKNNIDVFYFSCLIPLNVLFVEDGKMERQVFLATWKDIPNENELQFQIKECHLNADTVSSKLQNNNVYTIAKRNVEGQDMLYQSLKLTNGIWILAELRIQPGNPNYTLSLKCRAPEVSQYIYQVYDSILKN

[12] = cytosolic pH regulators acting via V-ATPase – S. cerevisiae, pHLuorin, HTS validation (AID 504600; in the data active means response above about 15%;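 further: plate controls were DMSO for no effect and reference compound for full effect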); settings: V-ATPase proton transport, at 10 µM, stronger effect = higher value
[13] = tested on: anti-desmoglein-3 scFv antibody binding to human DSG3; test: blockers of pathogenic pemphigus antibody–desmoglein-3 binding – biochemical, validation compound set, bead-based, flow cytometry, pilot screen (AID 588368;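 active means binding below the plate cutoff, the plate median minus 3 SD, with a reading above zero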;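 further: signal is the median channel fluorescence of bead-bound GFP antibody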); settings: Protein G beads, DSG3-Fc, scFv-GFP binding, at 10 µM, stronger effect = lower value
[14] = Nile Red efflux blockade in pump-expressing yeast – validation compound set, multiplex, phenotypic, pilot screen (AID 588506;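 active means efflux inhibition above 0.42, the validation set average plus 4 SD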;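 further: Nile Red retained in cells so higher fluorescence means more efflux inhibition; 0 = negative control wells and 1 = enniatin B 25 µM full block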); settings: S. cerevisiae pump-expressing triplex, Nile Red efflux flow cytometry; at 10 µM; stronger effect = higher value; the pumps come from Candida albicans
[15] = target: ATP-binding cassette sub-family B member 6 (Homo sapiens) (UniProt Q9NP58); test: blockers of ABCB6-driven porphyrin uptake – K562-ABCB6 cells, flow cytometry, validation set, pilot screen (AID 588550;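 active means inhibition above the screen-wide mean plus 3 SD, about 51%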;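 further: 0% = DMSO wells and 100% = benzethonium chloride 70 µM positive control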); settings: K562-ABCB6 porphyrin accumulation, 1 h, at 10 µM, stronger effect = higher value
Chain of ATP-binding cassette sub-family B member 6 (Homo sapiens) (Q9NP58 whole entry, looked up): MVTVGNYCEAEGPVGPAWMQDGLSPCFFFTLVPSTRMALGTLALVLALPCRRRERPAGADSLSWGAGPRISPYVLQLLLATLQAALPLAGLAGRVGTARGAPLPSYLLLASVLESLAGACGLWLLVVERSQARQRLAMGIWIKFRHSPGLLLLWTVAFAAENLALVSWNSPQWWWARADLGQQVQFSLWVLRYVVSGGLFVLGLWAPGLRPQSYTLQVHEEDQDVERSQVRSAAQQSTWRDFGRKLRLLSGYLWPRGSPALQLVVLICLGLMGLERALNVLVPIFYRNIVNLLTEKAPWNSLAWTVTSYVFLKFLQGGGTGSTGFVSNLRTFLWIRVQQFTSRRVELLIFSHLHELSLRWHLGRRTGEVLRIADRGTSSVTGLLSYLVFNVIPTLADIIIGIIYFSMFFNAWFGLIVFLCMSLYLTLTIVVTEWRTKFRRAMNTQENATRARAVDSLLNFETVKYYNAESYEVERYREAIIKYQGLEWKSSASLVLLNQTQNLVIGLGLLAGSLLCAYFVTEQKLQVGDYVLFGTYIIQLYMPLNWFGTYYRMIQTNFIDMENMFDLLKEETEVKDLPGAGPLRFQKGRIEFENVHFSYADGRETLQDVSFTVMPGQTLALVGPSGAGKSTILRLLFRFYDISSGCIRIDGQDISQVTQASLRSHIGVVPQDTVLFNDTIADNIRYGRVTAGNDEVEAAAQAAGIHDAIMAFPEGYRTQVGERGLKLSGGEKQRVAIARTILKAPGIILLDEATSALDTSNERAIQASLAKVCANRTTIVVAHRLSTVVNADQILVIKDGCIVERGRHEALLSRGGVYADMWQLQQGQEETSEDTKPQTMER

[16] = AML differentiation inducers, ER-HoxA9 marrow cells – cell-based, GFP/MAC1 double positive, flow cytometry, validation set, primary screen (AID 588685;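 active means differentiation response of at least 50%, scaled between solvent and reference control, from cells with both markers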;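 further: compound exposure lasts four days before antibody staining and flow analysis; 0% = DMSO wells and 100% = 5 µM fulvestrant positive control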); settings: stronger effect = higher value, normalized: vehicle 0, fulvestrant 100

Row | Compound | percent of DMSO control GFP [1] | GFP response vs DMSO [2] | percent response of DMSO control [3] | GFP response vs DMSO [4] | GFP response, % of DMSO [5] | double positive events [6] [%] | vesicle binding response [6] | inhibition [7] | superoxide response (% of plate) [8] | aptamer binding inhibition [9] | response [10] | inhibition [11] | response [12] | binding (% of control) [13] | efflux inhibition (fraction of control) [14] | inhibition [15] | differentiation response [16]
1 | COc1cc(C(=O)CCN2CCC(c3ccccc3)C2)cc(OC)c1OC (stereo not drawn) | 108% (inactive) | 97.7% (inactive) | 110% (inactive) | 95.9% (inactive) | 105% (inactive) | 57.9 | 131% (inactive) | 1.59% (inactive) | 117% (inactive) | 2% (inactive) | 2% (inactive) | 4.79% (inactive) | -0.17% (inactive) | 100% (inactive) | 0.1 (inactive) | 0% (inactive) | -10.4% (inactive)
2 | NS(=O)(=O)c1cc2c(cc1Cl)NC(C(Cl)Cl)NS2(=O)=O (stereo not drawn) | 100% (inactive) | 101% (inactive) | 102% (inactive) | 108% (inactive) | 112% (inactive) | 63 | 132% (inactive) | 2.29% (inactive) | 92.7% (inactive) | 4% (inactive) | 23.7% (inactive) | -6.64% (inactive) | 2.72% (inactive) | 104% (inactive) | 0.21 (inactive) | 4% (inactive) | -9.91% (inactive)
3 | NS(=O)(=O)c1ccc(CNC(=O)c2cc(-c3ccccc3)nc3ccccc23)cc1 | 98.8% (inactive) | 109% (inactive) | 104% (inactive) | 95.3% (inactive) | 97.5% (inactive) | 59.3 | 220% (inactive) | -7.72% (inactive) | 104% (inactive) | 2% (inactive) | -8.54% (inactive) | 16% (inactive) | -3.46% (inactive) | 98% (inactive) | -0.1 (inactive) | 1% (inactive) | 5.13% (inactive)
4 | COc1cc(OC)cc(C(C)=O)c1 | 96% (inactive) | 91.8% (inactive) | 95.1% (inactive) | 99.5% (inactive) | 104% (inactive) | 68.7 | 149% (inactive) | 14.2% (inactive) | 94.5% (inactive) | 9% (inactive) | -14.6% (inactive) | -2.85% (inactive) | -2.23% (inactive) | 81.3% (inactive) | 0 (inactive) | 5% (inactive) | -6.96% (inactive)
5 | Cc1ccc(N2C(=O)c3ccccc3C2=O)cc1C | 105% (inactive) | 104% (inactive) | 107% (inactive) | 99.1% (inactive) | 94.8% (inactive) | 63.4 | 121% (inactive) | 6.95% (inactive) | 99.1% (inactive) | 3% (inactive) | -0.69% (inactive) | -6.64% (inactive) | 0.36% (inactive) | 101% (inactive) | 0.24 (inactive) | 0% (inactive) | -3.11% (inactive)
6 | O=C1CCc2cc(OCCCCc3nnnn3C3CCCCC3)ccc2N1 | 92.4% (inactive) | 136% (inactive) | 101% (inactive) | 85.3% (inactive) | 92.2% (inactive) | 67 | 194% (inactive) | -5.18% (inactive) | 102% (inactive) | 6% (inactive) | -6.49% (inactive) | -4.26% (inactive) | -1.32% (inactive) | 96.9% (inactive) | -0.09 (inactive) | 11% (inactive) | 8.19% (inactive)
7 | N/C(=N\OC(=O)CCCOc1ccc(Cl)cc1Cl)c1ccncc1 | 96.4% (inactive) | 110% (inactive) | 108% (inactive) | 118% (inactive) | 92.4% (inactive) | 56.8 | 142% (inactive) | 4.27% (inactive) | 103% (inactive) | -1% (inactive) | -12.7% (inactive) | 3.28% (inactive) | -3.36% (inactive) | 102% (inactive) | -0.005 (inactive) | -7% (inactive) | 4.2% (inactive)
8 | CCCc1cc(C(N)=S)ccn1 | 96.9% (inactive) | 99.6% (inactive) | 101% (inactive) | 91.4% (inactive) | 93.1% (inactive) | 60.4 | 190% (inactive) | 0.94% (inactive) | 97% (inactive) | 2% (inactive) | -5.23% (inactive) | 7.42% (inactive) | -1.93% (inactive) | 97.6% (inactive) | -0.28 (inactive) | -25% (inactive) | -18.4% (inactive)
9 | CC(C)(C)N(Cc1ccccc1)C(=O)c1ccc(Br)o1 | 103% (inactive) | 102% (inactive) | 95.7% (inactive) | 107% (inactive) | 101% (inactive) | 63.4 | 147% (inactive) | -7.08% (inactive) | 101% (inactive) | 6% (inactive) | -22.8% (inactive) | 4.28% (inactive) | -8.19% (inactive) | 97.1% (inactive) | 0.04 (inactive) | 6% (inactive) | -11.9% (inactive)
10 | OCC(O)CN1CCN(c2ccccc2)CC1 (stereo not drawn) | 99.3% (inactive) | 103% (inactive) | 90.5% (inactive) | 103% (inactive) | 102% (inactive) | 59.4 | 145% (inactive) | 9.1% (inactive) | 99.2% (inactive) | 7% (inactive) | -29.2% (inactive) | -3.7% (inactive) | -24.2% (inactive) | 96.2% (inactive) | -0.04 (inactive) | 9% (inactive) | 11.8% (inactive)
11 | Cn1c(=O)[nH]c2nnc(-c3ccc(Cl)c(Cl)c3)nc2c1=O | 103% (inactive) | 102% (inactive) | 105% (inactive) | 98% (inactive) | 104% (inactive) | 61.9 | 133% (inactive) | 2.93% (inactive) | 73.3% (inactive) | 9% (inactive) | 9.11% (inactive) | 5.98% (inactive) | 0.72% (inactive) | 101% (inactive) | -0.21 (inactive) | -7% (inactive) | -13.3% (inactive)
12 | COc1cc(OC)c2c(C)c(Cl)c(=O)oc2c1 | 102% (inactive) | 104% (inactive) | 105% (inactive) | 113% (inactive) | 99.1% (inactive) | 56.7 | 92.7% (inactive) | 2.66% (inactive) | 90.2% (inactive) | -3% (inactive) | -6.2% (inactive) | -8.58% (inactive) | 1.24% (inactive) | 100% (inactive) | -0.1 (inactive) | -9% (inactive) | 0.24% (inactive)
13 | OCCC1CN(Cc2ccccc2-c2ccco2)CCN1C1CCCC1 (stereo not drawn) | 99% (inactive) | 97.6% (inactive) | 93.1% (inactive) | 110% (inactive) | 110% (inactive) | 59 | 123% (inactive) | 12.5% (inactive) | 95% (inactive) | 0% (inactive) | -21.4% (inactive) | -16.3% (inactive) | 4.26% (inactive) | 101% (inactive) | 0.04 (inactive) | 1% (inactive) | -3.02% (inactive)
14 | COc1ccc(NC(=S)N2CCN(CCN3C(=O)c4cccc5cccc(c45)C3=O)CC2)cc1 | 101% (inactive) | 129% (inactive) | 104% (inactive) | 90.2% (inactive) | 91.9% (inactive) | 59.1 | 31.6% (inactive) | -6.15% (inactive) | 86.5% (inactive) | 0% (inactive) | -4.94% (inactive) | 24.4% (inactive) | -0.62% (inactive) | 105% (inactive) | 0.34 (inactive) | 9% (inactive) | 18% (inactive)
15 | CCN(CC)CCNC(=O)c1ccc(N)cc1 | 99.6% (inactive) | 106% (inactive) | 91.9% (inactive) | 89.4% (inactive) | 94.6% (inactive) | 63.2 | 1180% (inactive) | -6.68% (inactive) | 94.8% (inactive) | -2% (inactive) | -4.02% (inactive) | -0.67% (inactive) | 0.99% (inactive) | 94.2% (inactive) | -0.14 (inactive) | 21% (inactive) | 6.11% (inactive)
16 | Cc1[nH]c2ccccc2c1/C=C/c1nc2ccccc2c(=O)n1CCO | 102% (inactive) | 106% (inactive) | 97.7% (inactive) | 110% (inactive) | 100% (inactive) | 59 | 200% (inactive) | -15.4% (inactive) | 89.8% (inactive) | 7% (inactive) | 20.6% (inactive) | 12.7% (inactive) | -3.06% (inactive) | 106% (inactive) | 0.33 (inactive) | 4% (inactive) | 0.8% (inactive)
17 | Cc1ccc2occ(C(=O)c3ccco3)c(=O)c2c1 | 101% (inactive) | 101% (inactive) | 89.5% (inactive) | 85.9% (inactive) | 86.1% (inactive) | 60.6 | 99.1% (inactive) | 6.85% (inactive) | 104% (inactive) | 2% (inactive) | -3.74% (inactive) | -6.83% (inactive) | 0.29% (inactive) | 99.7% (inactive) | -0.31 (inactive) | 1% (inactive) | 0% (inactive)
18 | CCOC(=O)N1CCc2[nH]c3ccc(C)cc3c2C1 | 95.5% (inactive) | 102% (inactive) | 103% (inactive) | 140% (inactive) | 103% (inactive) | 64.6 | 175% (inactive) | -3.67% (inactive) | 110% (inactive) | -1% (inactive) | -9.79% (inactive) | 4.56% (inactive) | 14.9% (inactive) | 105% (inactive) | 0.25 (inactive) | -9% (inactive) | -4% (inactive)
19 | C(=C\c1ccc2ccccc2n1)/c1ccccc1 | 102% (inactive) | 96.3% (inactive) | 98.6% (inactive) | 97.4% (inactive) | 93.2% (inactive) | 63.3 | 306% (inactive) | -27.7% (inactive) | 94.9% (inactive) | 3% (inactive) | 5.82% (inactive) | -3.54% (inactive) | 0.75% (inactive) | 105% (inactive) | -0.31 (inactive) | 114% (active) | -8.8% (inactive)
